The whole screen tested about 5,500 compounds, of which about 2,000 (36%) were called active. Not shown: some 18% with an inconclusive outcome. No stated cut-off is given here; in the data, active means normalized growth mostly below about 0.91 (no sharp cut-off); inconclusive means no clear call, values can overlap the other calls; inactive means mostly above about 0.92. The list shows a part of the results.
Assay: chemical genetic growth profiling, strain panel (AID 1159580);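 further: tested at 20 µM; growth read once vehicle control cultures reached saturation at 30 °C; 1 = growth at the plate median or of vehicle wells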
Conditions: growth OD

Measured: normalized growth

COc1cc2c3cc1Oc1cc(ccc1O)C[C@@H]1c4c(cc(OC)c(O)c4Oc4ccc(cc4)C[C@@H]3N(C)CC2)CC[N+]1(C)C
inactive: S. cerevisiae deletion strains, locus YKL009W, strain mrt4, stronger effect = lower value 1.04 | S. cerevisiae deletion strains, locus YKL068W, stronger effect = lower value 0.997 | S. cerevisiae deletion strains, locus YKL085W, strain MDH1 (second series), stronger effect = lower value 0.988 | S. cerevisiae deletion strains, locus YKL085W, strain MDH1, stronger effect = lower value 0.988 | S. cerevisiae deletion strains, locus YKL160W, strain elf1, stronger effect = lower value 1.04 | S. cerevisiae deletion strains, locus YKL190W, strain CNB1, stronger effect = lower value 1.01 | S. cerevisiae deletion strains, locus YKR001C, strain vps1, stronger effect = lower value 1.01 | S. cerevisiae deletion strains, locus YKR026C, strain gcn3, stronger effect = lower value 1 | S. cerevisiae deletion strains, locus YKR091W, strain srl3, stronger effect = lower value 0.999 | S. cerevisiae deletion strains, locus YLL001W, strain dnm1, stronger effect = lower value 1.04 | S. cerevisiae deletion strains, locus YLL026W, stronger effect = lower value 1.01 | S. cerevisiae deletion strains, locus YLL041C, strain sdh2, stronger effect = lower value 1 | S. cerevisiae deletion strains, locus YLR027C, strain aat2, stronger effect = lower value 1.02 | S. cerevisiae deletion strains, locus YLR039C, strain RIC1, stronger effect = lower value 1.09 | S. cerevisiae deletion strains, locus YLR058C, strain SHM2, stronger effect = lower value 1.01 | S. cerevisiae deletion strains, locus YLR102C, strain apc9, stronger effect = lower value 1 | S. cerevisiae deletion strains, locus YLR113W, strain HOG1, stronger effect = lower value 0.996 | S. cerevisiae deletion strains, locus YLR221C, strain rsa3, stronger effect = lower value 0.966 | S. cerevisiae deletion strains, locus YLR258W, strain gsy2, stronger effect = lower value 0.988 | S. cerevisiae deletion strains, locus YLR262C, strain YPT6 (second series), stronger effect = lower value 1.04 | S. cerevisiae deletion strains, locus YLR262C, strain YPT6, stronger effect = lower value 1.06 | S. cerevisiae deletion strains, locus YLR268W, strain sec22, stronger effect = lower value 1.04 | S. cerevisiae deletion strains, locus YLR320W, strain mms22, stronger effect = lower value 0.967 | S. cerevisiae deletion strains, locus YLR330W, strain CHS5, stronger effect = lower value 1.01 | S. cerevisiae deletion strains, locus YLR342W, strain FKS1 (second series), stronger effect = lower value 0.999 | S. cerevisiae deletion strains, locus YLR342W, strain FKS1, stronger effect = lower value 1.02 | S. cerevisiae deletion strains, locus YLR357W, strain rsc2, stronger effect = lower value 0.958 | S. cerevisiae deletion strains, locus YLR370C, strain arc18, stronger effect = lower value 1.01 | S. cerevisiae deletion strains, locus YLR371W, strain rom2, stronger effect = lower value 1.01 | S. cerevisiae deletion strains, locus YLR384C, strain iki3, stronger effect = lower value 1 | S. cerevisiae deletion strains, locus YLR418C, strain cdc73, stronger effect = lower value 0.986 | S. cerevisiae deletion strains, locus YML016C, strain PPZ1, stronger effect = lower value 1.01 | S. cerevisiae deletion strains, locus YML032C, strain rad52, stronger effect = lower value 0.981 | S. cerevisiae deletion strains, locus YML120C, strain ndi1, stronger effect = lower value 1.03 | S. cerevisiae deletion strains, locus YML124C, strain tub3, stronger effect = lower value 0.999 | S. cerevisiae deletion strains, locus YMR058W, strain fet3, stronger effect = lower value 1 | S. cerevisiae deletion strains, locus YMR078C, strain ctf18, stronger effect = lower value 1.01 | S. cerevisiae deletion strains, locus YMR125W, strain sto1, stronger effect = lower value 0.993 | S. cerevisiae deletion strains, locus YMR129W, stronger effect = lower value 0.98 | S. cerevisiae deletion strains, locus YMR205C, strain PFK2, stronger effect = lower value 1.03 | S. cerevisiae deletion strains, locus YMR223W, strain ubp8, stronger effect = lower value 0.994 | S. cerevisiae deletion strains, locus YMR231W, strain pep5, stronger effect = lower value 0.993 | S. cerevisiae deletion strains, locus YMR307W, strain GAS1, stronger effect = lower value 1.06 | S. cerevisiae deletion strains, locus YNL067W, strain RPL9B, stronger effect = lower value 1.04 | S. cerevisiae deletion strains, locus YNL071W, strain lat1, stronger effect = lower value 0.969 | S. cerevisiae deletion strains, locus YNL128W, strain TEP1, stronger effect = lower value 1.02 | S. cerevisiae deletion strains, locus YNL183C, strain NPR1, stronger effect = lower value 0.948 | S. cerevisiae deletion strains, locus YNL209W, strain ssb2, stronger effect = lower value 0.982 | S. cerevisiae deletion strains, locus YNL233W, strain BNI4, stronger effect = lower value 1.03 | S. cerevisiae deletion strains, locus YNL248C, strain rpa49, stronger effect = lower value 0.926 | S. cerevisiae deletion strains, locus YNL250W, strain rad50, stronger effect = lower value 1.01 | S. cerevisiae deletion strains, locus YNL271C, strain bni1, stronger effect = lower value 1.01 | S. cerevisiae deletion strains, locus YNL298W, strain CLA4, stronger effect = lower value 1 | S. cerevisiae deletion strains, locus YNL307C, strain MCK1, stronger effect = lower value 1.01 | S. cerevisiae deletion strains, locus YNL322C, strain KRE1 (second series), stronger effect = lower value 0.984 | S. cerevisiae deletion strains, locus YNL322C, strain KRE1, stronger effect = lower value 0.999 | S. cerevisiae deletion strains, locus YNR049C, strain mso1, stronger effect = lower value 0.99 | S. cerevisiae deletion strains, locus YNR052C, strain pop2, stronger effect = lower value 1.01 | S. cerevisiae deletion strains, locus YOL006C, strain TOP1, stronger effect = lower value 1.1 | S. cerevisiae deletion strains, locus YOL012C, strain htz1 0.91 | S. cerevisiae deletion strains, locus YOL147C, strain pex11, stronger effect = lower value 0.995 | S. cerevisiae deletion strains, locus YOR001W, strain rrp6, stronger effect = lower value 1.02 | S. cerevisiae deletion strains, locus YOR061W, strain CKA2, stronger effect = lower value 1.01 | S. cerevisiae deletion strains, locus YOR069W, strain VPS5, stronger effect = lower value 1.01 | S. cerevisiae deletion strains, locus YOR070C, strain gyp1, stronger effect = lower value 0.993 | S. cerevisiae deletion strains, locus YOR080W, strain dia2, stronger effect = lower value 1.01 | S. cerevisiae deletion strains, locus YOR083W, strain WHI5, stronger effect = lower value 1.01 | S. cerevisiae deletion strains, locus YOR106W, strain vam3, stronger effect = lower value 1.03 | S. cerevisiae deletion strains, locus YOR136W, strain idh2, stronger effect = lower value 1 | S. cerevisiae deletion strains, locus YOR144C, strain elg1, stronger effect = lower value 0.993 | S. cerevisiae deletion strains, locus YOR184W, strain ser1, stronger effect = lower value 1.01 | S. cerevisiae deletion strains, locus YOR231W, strain MKK1, stronger effect = lower value 0.996 | S. cerevisiae deletion strains, locus YOR265W, strain rbl2, stronger effect = lower value 0.999 | S. cerevisiae deletion strains, locus YOR270C, strain vph1, stronger effect = lower value 0.985 | S. cerevisiae deletion strains, locus YOR290C, strain snf2, stronger effect = lower value 0.946 | S. cerevisiae deletion strains, locus YOR316C, strain cot1, stronger effect = lower value 1 | S. cerevisiae deletion strains, locus YPL051W, strain arl3, stronger effect = lower value 1.01 | S. cerevisiae deletion strains, locus YPL055C, strain LGE1, stronger effect = lower value 1.04 | S. cerevisiae deletion strains, locus YPL078C, strain atp4, stronger effect = lower value 1.04 | S. cerevisiae deletion strains, locus YPL106C, strain sse1, stronger effect = lower value 0.937 | S. cerevisiae deletion strains, locus YPL240C, strain hsp82, stronger effect = lower value 1 | S. cerevisiae deletion strains, locus YPL256C, strain CLN2, stronger effect = lower value 0.99 | S. cerevisiae deletion strains, locus YPR119W, strain clb2, stronger effect = lower value 1 | S. cerevisiae deletion strains, locus YPR141C, strain kar3, stronger effect = lower value 1.01 | S. cerevisiae deletion strains, locus YPR163C, strain tif3, stronger effect = lower value 0.992 | S. cerevisiae deletion strains, locus YPR167C, strain met16, stronger effect = lower value 0.999 | S. cerevisiae deletion strains, strain wtn01, stronger effect = lower value 1.01 | S. cerevisiae strains, strain wild type, stronger effect = lower value 1.01
